What was measured:
[1] = target: T1, Ephrin type-B receptor 1 (Homo sapiens) (UniProt P54762); conditions: at 10 µM
T1 sequence (whole entry): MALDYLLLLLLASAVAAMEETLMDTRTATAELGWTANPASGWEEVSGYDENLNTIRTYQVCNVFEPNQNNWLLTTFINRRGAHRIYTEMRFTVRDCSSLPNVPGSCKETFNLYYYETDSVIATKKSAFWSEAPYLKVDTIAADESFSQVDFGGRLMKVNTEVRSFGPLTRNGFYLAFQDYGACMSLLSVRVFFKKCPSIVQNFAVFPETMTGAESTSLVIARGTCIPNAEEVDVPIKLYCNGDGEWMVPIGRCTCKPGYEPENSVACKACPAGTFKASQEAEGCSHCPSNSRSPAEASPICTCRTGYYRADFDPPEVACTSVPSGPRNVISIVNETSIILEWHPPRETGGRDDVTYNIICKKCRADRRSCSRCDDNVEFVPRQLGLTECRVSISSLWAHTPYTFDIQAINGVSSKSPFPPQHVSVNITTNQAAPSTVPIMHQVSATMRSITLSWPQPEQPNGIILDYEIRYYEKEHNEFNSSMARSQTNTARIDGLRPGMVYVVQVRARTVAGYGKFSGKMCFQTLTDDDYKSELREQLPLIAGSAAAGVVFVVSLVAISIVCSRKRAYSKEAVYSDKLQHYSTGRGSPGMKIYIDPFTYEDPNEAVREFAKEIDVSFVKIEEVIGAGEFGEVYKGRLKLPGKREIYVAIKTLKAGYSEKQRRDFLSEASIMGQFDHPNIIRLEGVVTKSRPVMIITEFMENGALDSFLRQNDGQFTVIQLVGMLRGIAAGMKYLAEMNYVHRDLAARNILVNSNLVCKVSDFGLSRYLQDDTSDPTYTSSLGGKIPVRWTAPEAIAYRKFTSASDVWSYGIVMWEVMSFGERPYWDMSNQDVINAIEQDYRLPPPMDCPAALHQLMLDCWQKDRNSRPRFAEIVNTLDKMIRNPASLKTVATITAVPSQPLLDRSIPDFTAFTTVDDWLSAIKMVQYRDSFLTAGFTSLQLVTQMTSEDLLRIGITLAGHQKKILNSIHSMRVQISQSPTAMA

[2] = target: T2, Ephrin type-B receptor 2 (Homo sapiens) (UniProt P29323); conditions: at 1 µM
T2 sequence (whole entry): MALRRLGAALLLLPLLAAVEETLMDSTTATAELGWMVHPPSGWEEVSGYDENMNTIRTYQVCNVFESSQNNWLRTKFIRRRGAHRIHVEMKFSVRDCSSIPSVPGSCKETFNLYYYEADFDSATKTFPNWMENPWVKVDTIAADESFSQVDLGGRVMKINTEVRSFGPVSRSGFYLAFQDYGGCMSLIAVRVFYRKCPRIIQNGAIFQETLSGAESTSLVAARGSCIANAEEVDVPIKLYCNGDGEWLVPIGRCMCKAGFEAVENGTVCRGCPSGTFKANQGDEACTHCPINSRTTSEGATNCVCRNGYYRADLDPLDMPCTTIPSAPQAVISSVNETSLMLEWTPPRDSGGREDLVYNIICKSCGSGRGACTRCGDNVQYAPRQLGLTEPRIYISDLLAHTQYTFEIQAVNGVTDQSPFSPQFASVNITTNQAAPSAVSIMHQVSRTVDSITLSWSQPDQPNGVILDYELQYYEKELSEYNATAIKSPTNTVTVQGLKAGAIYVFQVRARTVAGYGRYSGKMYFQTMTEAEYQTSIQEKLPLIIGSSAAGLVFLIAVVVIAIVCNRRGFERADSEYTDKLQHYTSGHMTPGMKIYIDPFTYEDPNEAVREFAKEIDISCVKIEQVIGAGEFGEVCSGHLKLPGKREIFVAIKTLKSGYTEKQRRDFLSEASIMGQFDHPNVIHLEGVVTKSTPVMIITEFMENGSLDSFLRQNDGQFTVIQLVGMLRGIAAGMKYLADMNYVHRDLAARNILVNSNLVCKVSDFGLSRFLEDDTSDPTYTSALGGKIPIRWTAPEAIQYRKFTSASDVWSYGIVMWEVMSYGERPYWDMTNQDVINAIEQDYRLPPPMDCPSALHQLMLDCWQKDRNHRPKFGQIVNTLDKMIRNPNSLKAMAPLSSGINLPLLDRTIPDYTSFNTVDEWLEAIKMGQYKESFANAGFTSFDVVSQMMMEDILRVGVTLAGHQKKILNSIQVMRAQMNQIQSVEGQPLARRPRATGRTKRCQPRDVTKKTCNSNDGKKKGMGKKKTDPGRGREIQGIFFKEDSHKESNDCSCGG

[3] = target: T2, Ephrin type-B receptor 2 (Homo sapiens); conditions: at 10 µM
[4] = target: T3, Ephrin type-B receptor 3 (Homo sapiens) (UniProt P54753); conditions: at 1 µM
T3 sequence (whole entry): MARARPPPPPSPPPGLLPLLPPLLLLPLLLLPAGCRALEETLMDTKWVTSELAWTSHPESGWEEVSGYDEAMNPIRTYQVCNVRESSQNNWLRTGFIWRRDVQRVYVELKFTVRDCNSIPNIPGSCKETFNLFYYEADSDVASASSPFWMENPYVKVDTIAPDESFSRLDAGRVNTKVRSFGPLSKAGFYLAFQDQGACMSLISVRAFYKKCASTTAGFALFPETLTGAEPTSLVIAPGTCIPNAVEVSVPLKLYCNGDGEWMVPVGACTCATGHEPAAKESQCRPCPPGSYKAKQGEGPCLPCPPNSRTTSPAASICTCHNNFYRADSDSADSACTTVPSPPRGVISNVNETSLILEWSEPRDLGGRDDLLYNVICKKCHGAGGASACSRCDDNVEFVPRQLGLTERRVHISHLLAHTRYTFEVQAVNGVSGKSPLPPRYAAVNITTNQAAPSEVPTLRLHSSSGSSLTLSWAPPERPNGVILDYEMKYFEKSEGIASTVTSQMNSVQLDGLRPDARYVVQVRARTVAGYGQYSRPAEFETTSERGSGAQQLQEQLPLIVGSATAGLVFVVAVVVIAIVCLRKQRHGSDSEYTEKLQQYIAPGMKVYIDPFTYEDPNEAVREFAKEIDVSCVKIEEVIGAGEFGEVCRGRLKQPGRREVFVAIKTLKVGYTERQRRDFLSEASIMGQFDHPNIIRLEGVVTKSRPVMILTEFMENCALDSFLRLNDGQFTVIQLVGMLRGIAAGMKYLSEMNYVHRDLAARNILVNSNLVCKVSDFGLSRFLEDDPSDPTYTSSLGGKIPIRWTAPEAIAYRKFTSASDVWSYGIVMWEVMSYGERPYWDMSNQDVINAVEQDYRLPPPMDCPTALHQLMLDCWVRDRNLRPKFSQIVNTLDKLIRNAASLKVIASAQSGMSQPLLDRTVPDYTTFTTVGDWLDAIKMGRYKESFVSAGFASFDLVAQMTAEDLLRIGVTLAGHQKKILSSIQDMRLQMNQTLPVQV

[5] = target: T3, Ephrin type-B receptor 3 (Homo sapiens); conditions: at 10 µM
[6] = target: T4, Ephrin type-B receptor 4 (Homo sapiens) (UniProt P54760); conditions: at 1 µM
T4 sequence (whole entry): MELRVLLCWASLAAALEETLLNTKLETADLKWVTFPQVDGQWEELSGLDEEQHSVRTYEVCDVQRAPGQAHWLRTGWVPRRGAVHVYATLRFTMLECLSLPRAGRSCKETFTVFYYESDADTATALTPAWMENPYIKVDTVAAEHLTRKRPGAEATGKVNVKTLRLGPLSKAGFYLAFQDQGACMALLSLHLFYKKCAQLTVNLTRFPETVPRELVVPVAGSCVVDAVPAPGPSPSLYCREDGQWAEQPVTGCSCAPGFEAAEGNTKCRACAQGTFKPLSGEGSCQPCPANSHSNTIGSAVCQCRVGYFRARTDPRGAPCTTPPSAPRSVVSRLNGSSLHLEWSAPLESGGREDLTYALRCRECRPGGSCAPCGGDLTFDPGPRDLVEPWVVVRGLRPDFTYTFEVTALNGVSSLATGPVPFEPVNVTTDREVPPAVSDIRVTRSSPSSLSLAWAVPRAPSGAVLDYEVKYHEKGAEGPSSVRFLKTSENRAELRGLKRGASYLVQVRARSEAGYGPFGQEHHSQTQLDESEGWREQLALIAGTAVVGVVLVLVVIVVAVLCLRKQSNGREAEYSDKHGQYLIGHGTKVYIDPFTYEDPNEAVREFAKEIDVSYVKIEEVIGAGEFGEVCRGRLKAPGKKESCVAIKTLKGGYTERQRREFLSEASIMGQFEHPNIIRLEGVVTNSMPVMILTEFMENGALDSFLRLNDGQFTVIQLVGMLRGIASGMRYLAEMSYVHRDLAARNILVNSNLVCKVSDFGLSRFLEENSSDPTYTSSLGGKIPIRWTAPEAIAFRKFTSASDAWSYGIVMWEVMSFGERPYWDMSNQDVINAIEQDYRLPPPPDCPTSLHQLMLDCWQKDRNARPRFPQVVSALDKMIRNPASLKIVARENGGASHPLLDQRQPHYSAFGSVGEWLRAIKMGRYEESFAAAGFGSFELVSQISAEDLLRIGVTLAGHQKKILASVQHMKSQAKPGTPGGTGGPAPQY

[7] = target: T4, Ephrin type-B receptor 4 (Homo sapiens); conditions: at 10 µM
[8] = target: Receptor tyrosine-protein kinase erbB-4 (Homo sapiens) (UniProt Q15303); conditions: at 1 µM
Receptor tyrosine-protein kinase erbB-4 (Homo sapiens), sequence (Q15303 whole entry): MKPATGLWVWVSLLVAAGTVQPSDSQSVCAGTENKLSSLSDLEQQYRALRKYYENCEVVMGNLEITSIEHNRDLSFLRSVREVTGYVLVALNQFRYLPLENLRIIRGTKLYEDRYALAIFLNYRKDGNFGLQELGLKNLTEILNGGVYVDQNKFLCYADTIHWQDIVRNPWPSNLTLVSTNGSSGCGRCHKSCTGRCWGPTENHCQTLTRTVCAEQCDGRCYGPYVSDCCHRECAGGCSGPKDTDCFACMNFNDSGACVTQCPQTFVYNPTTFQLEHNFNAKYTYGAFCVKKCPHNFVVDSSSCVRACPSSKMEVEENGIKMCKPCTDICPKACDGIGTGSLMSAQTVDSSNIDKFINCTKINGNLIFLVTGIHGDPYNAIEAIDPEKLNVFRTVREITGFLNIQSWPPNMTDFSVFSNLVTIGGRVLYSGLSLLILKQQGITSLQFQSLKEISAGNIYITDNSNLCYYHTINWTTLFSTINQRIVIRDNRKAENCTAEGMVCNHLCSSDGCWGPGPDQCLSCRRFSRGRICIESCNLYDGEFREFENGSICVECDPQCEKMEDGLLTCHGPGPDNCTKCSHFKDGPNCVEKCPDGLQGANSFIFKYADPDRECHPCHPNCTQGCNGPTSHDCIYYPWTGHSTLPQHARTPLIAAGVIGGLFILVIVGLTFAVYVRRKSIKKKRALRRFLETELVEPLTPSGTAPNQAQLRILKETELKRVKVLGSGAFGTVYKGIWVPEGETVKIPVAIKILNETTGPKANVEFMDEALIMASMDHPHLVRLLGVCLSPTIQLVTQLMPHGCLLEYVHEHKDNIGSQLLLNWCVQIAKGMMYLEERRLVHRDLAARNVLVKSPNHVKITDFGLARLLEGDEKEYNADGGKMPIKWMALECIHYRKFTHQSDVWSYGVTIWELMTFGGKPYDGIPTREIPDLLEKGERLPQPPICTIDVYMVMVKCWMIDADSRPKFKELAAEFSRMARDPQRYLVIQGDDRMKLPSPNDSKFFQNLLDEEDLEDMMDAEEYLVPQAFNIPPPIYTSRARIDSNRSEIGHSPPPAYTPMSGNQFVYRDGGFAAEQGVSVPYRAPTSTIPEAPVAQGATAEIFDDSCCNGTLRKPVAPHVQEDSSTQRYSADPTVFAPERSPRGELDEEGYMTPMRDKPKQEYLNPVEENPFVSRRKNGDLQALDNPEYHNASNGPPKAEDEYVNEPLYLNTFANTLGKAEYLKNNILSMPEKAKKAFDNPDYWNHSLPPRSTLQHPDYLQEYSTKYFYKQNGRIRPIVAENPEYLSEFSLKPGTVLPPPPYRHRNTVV

[9] = target: Receptor tyrosine-protein kinase erbB-4 (Homo sapiens) (UniProt Q15303); conditions: at 10 µM
[10] = target: Focal adhesion kinase 1 (Homo sapiens) (UniProt Q05397); conditions: at 1 µM
Focal adhesion kinase 1 (Homo sapiens), sequence (Q05397 2-1052 limits assumed): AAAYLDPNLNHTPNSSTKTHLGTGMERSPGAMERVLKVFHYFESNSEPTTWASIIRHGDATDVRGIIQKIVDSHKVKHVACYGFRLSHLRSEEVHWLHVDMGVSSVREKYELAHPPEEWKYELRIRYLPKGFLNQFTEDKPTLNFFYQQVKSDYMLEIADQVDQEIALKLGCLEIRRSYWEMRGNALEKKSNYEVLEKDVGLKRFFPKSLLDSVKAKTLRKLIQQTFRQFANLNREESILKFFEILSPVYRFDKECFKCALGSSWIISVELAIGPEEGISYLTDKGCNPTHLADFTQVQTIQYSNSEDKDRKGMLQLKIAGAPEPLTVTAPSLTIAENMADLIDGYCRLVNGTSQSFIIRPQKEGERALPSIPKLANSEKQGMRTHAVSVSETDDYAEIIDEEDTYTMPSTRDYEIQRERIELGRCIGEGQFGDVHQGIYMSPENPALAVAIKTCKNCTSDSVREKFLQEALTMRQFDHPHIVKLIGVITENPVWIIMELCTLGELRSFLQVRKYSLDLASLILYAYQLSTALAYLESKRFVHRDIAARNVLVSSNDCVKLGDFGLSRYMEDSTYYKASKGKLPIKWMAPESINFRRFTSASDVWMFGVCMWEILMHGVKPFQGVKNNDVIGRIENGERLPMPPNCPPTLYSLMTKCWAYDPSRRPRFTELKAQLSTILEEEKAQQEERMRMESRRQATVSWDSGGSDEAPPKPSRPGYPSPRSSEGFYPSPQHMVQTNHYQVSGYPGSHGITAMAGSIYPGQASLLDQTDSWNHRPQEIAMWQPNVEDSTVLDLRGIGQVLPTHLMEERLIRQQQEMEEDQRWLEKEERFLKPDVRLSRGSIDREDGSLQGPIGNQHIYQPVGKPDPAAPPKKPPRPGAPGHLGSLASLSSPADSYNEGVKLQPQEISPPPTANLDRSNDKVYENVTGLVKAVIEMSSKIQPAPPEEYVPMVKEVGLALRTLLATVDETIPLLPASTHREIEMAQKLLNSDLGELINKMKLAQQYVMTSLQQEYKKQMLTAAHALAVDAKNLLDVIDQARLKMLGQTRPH

CC[n+]1c(/C=C/N(C)c2ccccc2)n(-c2ccccc2)c2ccc(-c3nc4ccccc4s3)cc21
residual activity [1]: 56%
residual activity [2]: 136%
residual activity [3]: 129%
residual activity [4]: 131% (inactive)
residual activity [5]: 160%
residual activity [6]: 114%
residual activity [7]: 159%
residual activity [8]: 79%
residual activity [9]: 99%
residual activity [10]: 144%

From ChEMBL document CHEMBL2218924, “A broad activity screen in support of a chemogenomic map for kinase signalling research and drug discovery” (Biochem J, 2013)
